Reference: PubChem BioAssay (NCATS)
Records with an inconclusive call do not appear. A number with no mark means an inactive call. Calls come from the whole dose curve; as a rule, active = well fitted curve in the direction sought with a large enough effect; inconclusive = small, poorly fitted or top-dose-only effect, or another doubt; inactive = no such curve, though single readings can be large or run the other way.

Biological target: phosphoglycerate mutase (Leishmania major) (UniProt Q4Q090)
Test: qHTS Validation Assay to Find Inhibitors of Phosphoglycerate Mutase (AID 504548)
Conditions: biochemical enzyme activity; Potency: inhibition qHTS; series mostly up to 57.5 µM; activity change, negative = inhibition: at the top concentration
Source text: NIH Molecular Libraries Probe Production Network [MLPCN]
NIH Chemical Genomics Center [NCGC]
PI Name: Malcolm Walkinshaw, University of Edinburgh
Several species of the Trypanosomatidae family of parasitic protozoans cause a spectrum of diseases throughout the tropical and subtropical world. Sleeping sickness, caused by two subspecies of Trypanosoma brucei, is endemic to areas of sub-Saharan Africa, while Chagas disease, a manifestation of Trypanosoma cruzi infection, is prevalent throughout Central and South America. In addition, many species of Leishmania are responsible for a range of cutaneous and visceral diseases, causing ulcers, destructive lesions and kalaazar, a lethal infection of the viscera. Collectively, these organisms infect 30 million people worldwide (~500 million live in endemic areas), and account for ~130,000 deaths annually. Given their debilitating and prevalent nature, trypanosomatid parasites impose a heavy medical, economic and social burden on entire populations, primarily in the developing world. The problem is further exacerbated by the fact that existing treatments have progressed little in the past 50 years, and current drugs show high toxicity and poor efficacy.
Blood-stream stages of T. brucei are entirely dependent on glycolysis as a source of ATP, and the tricarboxylic acid cycle and oxidative phosphorylation are both repressed. Glycolysis in axenically cultured T. cruzi, representing the intracellular pathogenic stage, is also essential for these parasites. […] Previous studies have shown that the glycolytic enzyme, phosphoglycerate mutase (PGAM), is a viable target for drugs to kill these parasites. […] Furthermore, the cobalt centers present within PGAM are only found in trypanosomatid and plant PGAMs, and are known to be required for activity, thereby providing an additional target. Moreover, trypanosomatid PGAMs are completely different from the enzyme that performs the same function in humans: the parasite and host enzymes share no structural or even mechanistic features; specificity is therefore unlikely to be an issue.
NCGC Assay Protocol Summary:
Briefly, 3ul of substrate buffer (all columns) are dispensed into Greiner white solid bottom 1536-well assay plates. Compounds are then transferred via Kalypsys pin tool equipped with 1536-pin array (10nl slotted pins, V&P Scientific, San Diego, CA). Following addition of compound, 1ul of Lm PGAM (1.25nM final concentration, columns […]) is added to initiate the reaction; columns 3-4 receive only TEA buffer as negative controls. The plates are then incubated at room temperature for 45 minutes. Kinase-GloPlus reagent is added (2ul) and plates incubated for 10 minutes, before being transferred to a ViewLux high-throughput CCD imager (PerkinElmer) wherein single end-point measurements of luminescence are acquired using a clear filter. All reagents are diluted in an assay buffer consisting of 100 mM TEA (pH 7.6), 5 mM MgCl2 and 0.01% Tween-20.
% is set by controls: 0 for no effect and ±100 for the full control effect.

Sequence of phosphoglycerate mutase (Leishmania major) (Q4Q090 1-553): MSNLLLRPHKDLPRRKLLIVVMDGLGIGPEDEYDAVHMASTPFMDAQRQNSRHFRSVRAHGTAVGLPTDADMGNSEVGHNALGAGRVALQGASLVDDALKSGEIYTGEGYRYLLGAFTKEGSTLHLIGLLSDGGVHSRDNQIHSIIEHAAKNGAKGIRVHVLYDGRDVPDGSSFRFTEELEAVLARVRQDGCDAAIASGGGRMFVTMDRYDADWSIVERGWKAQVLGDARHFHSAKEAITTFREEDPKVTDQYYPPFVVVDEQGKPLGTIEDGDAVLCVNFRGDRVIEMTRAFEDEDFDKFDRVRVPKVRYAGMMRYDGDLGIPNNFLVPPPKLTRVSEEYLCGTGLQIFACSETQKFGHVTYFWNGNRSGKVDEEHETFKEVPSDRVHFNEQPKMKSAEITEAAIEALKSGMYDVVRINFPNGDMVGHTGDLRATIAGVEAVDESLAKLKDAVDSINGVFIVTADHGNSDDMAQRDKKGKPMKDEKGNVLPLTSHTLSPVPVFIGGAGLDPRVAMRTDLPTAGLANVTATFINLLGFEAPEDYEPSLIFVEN

Compound	activity change, negative = inhibition
O=c1ccn([C@@H]2O[C@H](COP(=O)(O)OP(=O)(O)O)[C@@H](O)[C@H]2O)c(=O)[nH]1	-3.89%
CCOC(=O)C12CC1/C(=N/O)c1ccccc1O2 (stereo not given)	5.41%
CCn1c(=O)[nH]c2cc(Cl)c(Cl)cc21	-1.56%
N[C@H](C(=O)O)[C@H](Cc1ccccc1)C(=O)O	-3.4%
N#C/C(=C\c1ccc(O)c(O)c1)C(=O)NCCCNC(=O)/C(C#N)=C/c1ccc(O)c(O)c1	-2.56%
O=C(O)c1ccccc1Nc1cccc(OCc2ccc3ccccc3n2)c1	-2.23%
NC(=O)CC[C@H](N)C(=O)O	6.42%
CN(C)CCC(c1ccc(Br)cc1)c1ccccn1 (stereo not given)	1.72%
N#CC(=C(\N)Sc1ccccc1N)/C(C#N)=C(/N)Sc1ccccc1N	-1.66%
NC(=Nc1ccccc1)NC(=O)c1nc(Cl)c(N)nc1N	6.77%
CC(C)C[C@H](NC(=O)C1OC1C(=O)O)C(=O)NCCCCN=C(N)N (stereo not given in full)	-3.52%
CCc1ccc2c(-c3cccc(Cl)c3)nc(=O)n(CC)c2n1	11.9%
[N-]=[N+]=Nc1ccc(C(=O)CSC[C@H](NC(=O)CC[C@H](N)C(=O)O)C(=O)NCC(=O)O)cc1	-3.28%
CC(=O)/C(C)=N/O	-10.6%
N[C@@H](CCC(=O)N[C@H](CSN=O)C(=O)NCC(=O)O)C(=O)O	-1.62%
Nc1ccc(-c2nc3ccc(-c4nc5ccc(N)cc5[nH]4)cc3[nH]2)cc1	-0.0828%
O=c1cc(O)cc(/C=C/c2ccc(O)c(O)c2)o1	-2.67%
CCC1(O)CC2CN(CCc3c([nH]c4ccccc34)[C@@](C(=O)OC)(c3cc4c(cc3OC)N(C=O)C3[C@]45CCN4CC=C[C@@](CC)([C@@H](OC(C)=O)[C@]3(O)C(=O)OC)[C@H]45)C2)C1 (stereo not given in full)	2.52%
NC(=O)c1cc[n+](CC2=C(C(=O)O)N3C(=O)[C@@H](NC(=O)[C@@H](c4ccccc4)S(=O)(=O)[O-])[C@H]3SC2)cc1	0.995%
CC(=O)[C@H]1CCC2C3CC=C4C[C@@H](OS(=O)(=O)O)CC[C@]4(C)C3CC[C@@]21C (stereo not given in full)	8.21%

Compound	activity change, negative = inhibition
O=c1[nH]c(=O)c2nc3ccccc3nc2[nH]1	7.16%
C=CCn1c(=O)c2c(nc(-c3ccc(S(=O)(=O)O)cc3)n2C)n(C)c1=O	5.86%
CCCCCC[C@@H]([C@@H](C)O)n1cnc2c(N)ncnc21	-3.22%
CC(N)(C(=O)O)c1ccc(C(=O)O)cc1 (stereo not given)	-5.68%
CC(C)C[C@H](NC(=O)[C@H](O)[C@H](N)Cc1ccccc1)C(=O)O	7.69%
NC(C(=O)N[C@@H]1C(=O)N2C(C(=O)O)=C(Cl)CS[C@H]12)c1ccccc1 (stereo not given in full)	11%
NC1C=CC=C(C(=O)O)C1 (stereo not given)	2.68%
CC(O)C(O)[C@H]1CNc2nc(N)[nH]c(=O)c2N1 (stereo not given in full)	17.4%
CC1=C(/C=C/C(C)=C/C=C/C(C)=C\C(=O)O)C(C)(C)CCC1	1.84%
CC(C)(CO)Cc1cc(C(C)(C)C)c(O)c(C(C)(C)C)c1	-2.61%
O=[N+]([O-])c1cccc2c(Br)[nH]nc12	-5.41%
COc1cc(C(O)CO)ccc1O (stereo not given)	6.58%
c1ccc2c(c1)CC(N1CCN(c3cccc4c3OCCO4)CC1)C2	12.7%
Clc1nccc2c1ccc1ccccc12	-1.77%
CN1CC(O)C(O)C(O)C1CO (stereo not given)	-5.4%
CC(=O)NCCc1c[nH]c2ccc(O)cc12	0.575%
C=CC1(C)CC(=O)C2(O)C(C)(O1)C(OC(C)=O)C(O)C1C(C)(C)CCC(O)C12C (stereo not given)	2.46%
Nc1ncnc2c1c(-c1ccc(Oc3ccccc3)cc1)cn2C1CCCC1	0.768%
N=C(N)c1ccc(OCCCCCOc2ccc(C(=N)N)cc2)cc1 (tested in a mixture with another compound)	-2.2%
OC[C@H]1O[C@@H](n2cnc3cncnc32)[C@H](O)[C@@H]1O	12%
